Compound activity: PubChem, National Center for Advancing Translational Sciences (NCATS)
Sampled rows, rich in hits. Any-hit rate of the full collection: about 6.1%.
Gal4-VP16 FLuc: inhibits Gal4-VP16 luciferase reporter, ROR gamma counter-screen; Drosophila S2 Gal4-VP16 UAS-luciferase, luminescence, 20 h; Potency, µM (doses to about 53.6 µM), usual class: inhibitors; 310,000 compounds, 3.5% hits;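 further: Gal4-VP16 expression switched on by copper sulfate through the metallothionein promoter; nearly all actives have a fitted effect of over 50% in size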
TGFb SMAD3 inh: blocks TGF-b signaling; Potency, µM (series often up to 46.1 µM), hits mostly inhibitors; 410,000 compounds, 1.2% hits; HepG2 CAGA-GFP TGF-b/SMAD3 reporter, GFP fluorescence, 18 h; TGF-beta stimulated, 500 pg/mL final; AID 588855; further: nearly all actives have a fitted effect of over 65% in size
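Using HEPG2 CAGA-GFP reporter cells at 1000 cells/well, we pinned test compounds, stimulated with recombinant TGF-beta (500 pg/mL final) and measured total well GFP after 18 h.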
RORgamma inh: inhibitors of mouse ROR gamma transcriptional activity; Potency, µM (highest dose often 53.6 µM), hits mostly inhibitors; AID 2551; P51450; Drosophila S2 Gal4-RORgamma UAS-luciferase reporter, 20 h; 310,000 compounds, 5.4% hits; further: nearly all actives have a fitted effect of over 60% in size
Target sequence (P51450 whole entry, looked up, the tested form may be a part): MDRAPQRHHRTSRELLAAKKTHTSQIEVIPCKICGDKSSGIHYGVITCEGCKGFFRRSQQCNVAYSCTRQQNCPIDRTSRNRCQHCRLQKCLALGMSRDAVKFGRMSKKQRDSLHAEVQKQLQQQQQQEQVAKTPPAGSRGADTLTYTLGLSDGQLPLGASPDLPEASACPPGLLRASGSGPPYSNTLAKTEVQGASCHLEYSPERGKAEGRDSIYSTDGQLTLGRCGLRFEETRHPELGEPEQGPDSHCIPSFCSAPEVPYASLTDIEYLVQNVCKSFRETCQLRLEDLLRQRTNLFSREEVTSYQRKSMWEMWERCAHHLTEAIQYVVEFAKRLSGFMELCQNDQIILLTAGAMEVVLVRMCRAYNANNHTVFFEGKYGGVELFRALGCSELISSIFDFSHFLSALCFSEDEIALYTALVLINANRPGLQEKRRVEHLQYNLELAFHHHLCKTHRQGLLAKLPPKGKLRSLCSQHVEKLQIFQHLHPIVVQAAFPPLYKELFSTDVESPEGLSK
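ROR gamma transcriptional activity was tracked as Gal4-UAS luciferase output in stably transfected Drosophila Schneider cells, with compound added 1 hr before 700 uM copper sulfate induction and a 20 hr ambient-temperature incubation.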
ATXN2 expr inh: inhibitors of ATXN2 expression; HEK-293 ATXN2-luciferase reporter, luminescence, 24 h; Potency, µM (top dose mostly 57 µM), actives largely listed as inhibitors; 360,000 compounds, 0.72% hits; AID 1745845; further: nearly all actives have a fitted effect of over 55% in size
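ATXN2-luciferase reporter cells (luciferase flanked by upstream and downstream ATXN2 gene portions) were treated 24 h at 37 °C with compounds at up to 57 uM. SteadyGlo luminescence gave expression; GF-AFC fluorescence gave viability.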
HepG2 tox: HepG2 cytotoxicity, counter-screen for TGF-b inhibitors | 410,000 compounds, 0.76% hits | HepG2 CAGA-GFP viability, ATP luminescence, 18 h | AID 588856 | Potency, µM (titrated, usually from 46.1 µM), hits mostly cytotoxic
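CellTiter-Glo luminescence gave cytotoxicity after 18 hours at 37 degrees C. The cells were HepG2 CAGA-GFP in 1% FBS DMEM, stimulated with 500 pg/mL TGF-beta after compound addition. %Activity was normalised to no-cell wells (complete cell-killing) and DMSO (no toxicity), and curves were fitted and classified.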
ATXN viability: reduces viability in counter-screen for ATXN expression inhibitors; 400,000 compounds, 0.49% hits; Potency, µM (top dose mostly 56.7 µM), most hits filed as cytotoxic; S2 cells (HEK-293 line with an ATXN2-luciferase reporter) viability, CellTiter-Fluor protease fluorescence, 24 h; AID 651635; further: nearly all actives have a fitted effect of over 40% in size
Hits are given with their value; - = inactive; ? = inconclusive; . = not tested or not shown; ! = not confirmed by another sample; [ ] = another dose, or the depositor's remark. The call rests on the fitted dose curve; in most records, active means well fitted curve in the direction sought with a large enough effect; inconclusive means small, poorly fitted or top-dose-only effect, or another doubt; inactive means no such curve, though single readings can be large; an effect the other way counts as inactive or inconclusive.

SMILES	Gal4-VP16 FLuc	TGFb SMAD3 inh	RORgamma inh	ATXN2 expr inh	HepG2 tox	ATXN viability
Cc1nnc(N2C(=O)c3oc4ccccc4c(=O)c3C2c2ccc(F)cc2)s1 (stereo not given)	.	-	.	-	-	-
Cc1ccc(CCNC(=O)CN2CCN(Cc3ccc(Cl)cc3)C2=O)cc1	.	?	.	-	-	?
Cc1ccc(-n2ncc3c(NNC(=O)Cc4ccccc4)ncnc32)cc1	?	-	13µM	-	-	-
Cc1ccc(-c2nn(-c3cccc(F)c3)cc2CN(Cc2nccn2C)C(C)C)o1	?	?	5.6µM	-	-	?
CCOC(=O)c1cc(-c2ccccc2)n(-c2cccc(C(=O)N(CC)c3ccccc3)c2)c1C	.	?	.	.	-	.
O=C(NCc1ccccc1F)C(=O)NCC(c1cccs1)S(=O)(=O)c1cccs1 (stereo not given)	.	-	.	-	-	?
COc1cc(NC(=S)N2CCC(C(O)(c3ccccc3)c3ccccc3)CC2)cc(OC)c1	?	?	14µM	.	-	?
CC(C)(C)c1ccc(NC(=O)COc2ccc(-n3ccnc3)cc2)cc1	-	-	10µM	-	-	-
C/C(=N\NC(=O)c1ccncc1)c1cc2ccccc2oc1=O	13µM	?	7.9µM	-	-	?
CCCCOc1ccc(C(=O)Nc2ccncc2)cc1	7.9µM	-	?	-	-	-
COc1ccc(N2CCN(C(=S)Nc3ccccc3)CC2)cc1	?	-	13µM	-	-	-
N/C(=N\OC(=O)c1ccc(Br)o1)c1ccccn1	-	?	11µM	-	-	-
COc1cc2c(cc1-c1c(C)noc1C)ncc1[nH]c(=O)n([C@H](C)c3ccccn3)c12	.	.	.	-	.	.
CN1C(=O)c2ccccc2Sc2ccc(NC(=O)COc3ccc(F)cc3)cc21	.	-	.	?	-	?
CCOc1ccccc1CNC(=O)C1CCN(C(=O)N2CC(CC)Oc3ccc(C)cc32)CC1 (stereo not given)	.	10µM	.	.	-	.
CCc1ccc(NC(=O)CN2CCN(C3CCCCC3)C(=O)C2=O)cc1	.	-	.	-	-	-
COc1ccc(NC(=S)N(CCCN2CCOCC2)C(C)c2cc3cccc(OC)c3o2)cc1 (stereo not given)	-[10 µM]	?	-	-	-	-
O=C(CN1CCCc2ccccc21)N/N=C/c1ccccc1	?	-	-	-	-	-
CC(=O)OC[C@@H]1O[C@@H](O/N=C2/C[C@@H](O)[C@@H](O)[C@@H]3[C@@H]4C(=O)N(C5CCCCC5)C(=O)[C@H]4CC[C@H]23)[C@H](OC(C)=O)[C@H](OC(C)=O)[C@@H]1OC(C)=O	-[10 µM]	.	-[10 µM]	.	.	.
COc1ccc2[nH]c3c(c2c1)CCNC3=O	-	-	-	-	-	-
c1cc(-c2cnn3cc(-c4ccc(OCCN5CCCCC5)cc4)cnc23)ccn1	-	.	-	3.9µM	.	.
CS(=O)(=O)c1ccc(Sc2nc3ccccc3s2)c([N+](=O)[O-])c1	10µM	?	11µM	?	-	?
COc1ccc(/C=C/C(=O)c2nc3ccccc3n2CC(=O)c2ccc(OC)cc2)cc1	-	-	10µM	-	-	-
Brc1ccc(/C=C/C=N/Nc2nc3ccccc3s2)cc1	-	-	-	-	-	-
COc1ccc(-c2nc(CN3CCCCC3c3nccn3C)c(C)o2)c(C)c1C (stereo not given)	?	20µM	4.5µM	?	-	?
SMILES	Gal4-VP16 FLuc	TGFb SMAD3 inh	RORgamma inh	ATXN2 expr inh	HepG2 tox	ATXN viability
Cn1ccnc1SCC(=O)NC1CCCCC1	-	-	-	-	-	-
COC(=O)c1ccc([C@H]2Nc3ccc(S(=O)(=O)Nc4cccc(C)c4)cc3[C@H]3C=CC[C@H]32)cc1	.	6.3µM	.	-	-	?
COc1ccc(NC(=O)c2nc3ccccc3s2)cc1	?	-	-	?	-	-
O=C1c2cccc3cccc(c23)C(=O)N1CCN1CCN(CC(O)COCc2ccc(Cl)cc2)CC1 (stereo not given)	?	14.1µM	-	?	12.6µM	?
Cc1ccc2oc(-c3ccc(C)c(NC(=O)c4ccc(-c5ccccc5[N+](=O)[O-])o4)c3)nc2c1	.	-	.	-	-	-
CC1(C)C2CC=C(/C=N/NC(=S)Nc3cccnc3)C1C2 (stereo not given)	1.26µM	-	0.501µM	-	-	-
Cc1cccc(/N=C/c2nc(-c3ccccc3Br)oc2O)n1	-	-	-	.	-	-
COc1ccc(C(=O)Nc2nnc(SCC(=O)NCc3ccco3)s2)c(OC)c1	10µM	-	11µM	?	-	-
COc1cc(OC)c(OC)cc1/C=C/c1ccc2ccccc2[n+]1C	.	-	.	.	-	.
COc1ccc(Cl)cc1NC(=S)Nc1cccc(C)c1	?	-	11.2µM	-[11.3 µM]	-	-
O=C(/C=C/c1ccnc2ccccc12)c1cccs1	14µM	?	?	-	5.6µM	?
Cc1ccc(NC(=O)C(=O)NCC(c2cccnc2)N2CCN(Cc3ccccc3)CC2)cc1 (stereo not given)	.	-	.	-	-	-
Cc1cc(C)c(C)c(OCCCn2ccnc2)c1	-	-	15.8µM	-	-	-
CCNC(=O)c1ccc(C)c(-n2c(C)nc3cccnc32)c1	.	-	.	.	-	.
CCCCc1c(-c2cccc(OC)c2)ncn1CCc1ccccc1OC	.	.	.	22µM	.	.
O=C(Nc1ccncc1)c1ccc(Br)cc1	-	-	-	.	-	-
C(=C\c1nc2ccccc2[nH]1)/c1ccccc1	8.91µM	-	7.08µM	?	10µM	-
CCOC(=O)CN1CCCC1=O	.	.	.	-	.	-
COCCCNC(=S)NNC(=O)c1csc2ccccc12	?	-	-	-	-	-
Cc1cccc(-n2ncc3c(NNC(=O)c4ccco4)ncnc32)c1	7.9µM	-	7.1µM	-	-	-
O=C(NCCN1CCOCC1)C1CCN(c2ncnc3c2sc2cccc(F)c23)CC1	14µM	-	-	-	-	-
CCOC(=O)c1[nH]c2ccc(Cl)cc2c1NC(=O)/C=C/c1ccc2c(c1)OCO2	4.47µM	-	?	?	-	.
CC(=O)c1ccc(NC(=O)NC2CCCCCCC2)cc1	?	-	-	-	-	-
NS(=O)(=O)c1ccc(CCNCc2ccccc2OCc2ccc(Cl)cc2)cc1	-	?	-[1.91 µM]	?	-	-
CCCn1c(C(C)NC(C)=O)nc2ccccc21 (stereo not given)	-	-	-	-	-	-
